HPGD inh – blocks human HPGD enzyme activity. purified HPGD, NADH fluorescence kinetic, PGE2 substrate. P15428. Potency, µM, actives largely listed as inhibitors. hit rate 4.3% among 150,000
Target sequence (P15428 whole entry, looked up): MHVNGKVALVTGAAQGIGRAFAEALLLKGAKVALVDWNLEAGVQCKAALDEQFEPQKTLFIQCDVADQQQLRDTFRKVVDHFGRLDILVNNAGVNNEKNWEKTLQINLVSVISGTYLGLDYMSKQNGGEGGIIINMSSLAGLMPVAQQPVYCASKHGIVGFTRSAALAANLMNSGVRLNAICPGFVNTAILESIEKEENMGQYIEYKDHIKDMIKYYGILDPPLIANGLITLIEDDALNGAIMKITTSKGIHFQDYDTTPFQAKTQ
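NADH formation kinetics: reaction with 30 uM PGE2 and 1 mM NAD+ (final), 20 nM enzyme, Tris-HCl pH 8 with Tween 20, after 15 min compound preincubation at room temperature. Fluorescence change, last versus first of five reads.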
ALDH1A1 inh – inhibitors of human aldehyde dehydrogenase 1A1; Potency, µM (doses to about 75.3 µM), usual class: inhibitors; P00352; Purified ALDH1A1, NADH fluorescence, propionaldehyde substrate; hit rate 7.3% among 220,000; AID 1030
JMJD2E inh – JMJD2E (human) inhibition | Potency, µM (doses to about 57.1 µM), hits mostly inhibitors | JMJD2E catalytic domain, FDH-coupled NADH fluorescence (FDH is formaldehyde dehydrogenase) | AID 2147 | hit rate 1.6% among 230,000; further: nearly all actives have a fitted effect of over 50% in size
Target sequence (B2RXH2 1-337 limits assumed): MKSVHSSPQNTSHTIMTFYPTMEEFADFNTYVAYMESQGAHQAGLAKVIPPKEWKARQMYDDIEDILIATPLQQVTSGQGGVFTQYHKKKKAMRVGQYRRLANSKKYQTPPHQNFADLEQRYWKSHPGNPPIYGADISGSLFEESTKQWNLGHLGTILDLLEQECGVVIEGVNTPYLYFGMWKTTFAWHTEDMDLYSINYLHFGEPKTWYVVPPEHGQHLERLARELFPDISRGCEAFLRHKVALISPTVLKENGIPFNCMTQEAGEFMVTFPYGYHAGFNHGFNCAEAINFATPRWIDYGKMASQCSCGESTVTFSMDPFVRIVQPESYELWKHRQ
PNC assembly inh – inhibitors of perinucleolar compartment assembly | PC3M PTB-GFP, PNC prevalence imaging, 16 h; active compounds read low | hit rate 3.1% among 140,000 | activity change (PNC), negative = inhibition, % at 10 µM;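 active means readout at or below -70, meaning at least 70% loss of cells showing the perinucleolar compartment, a nuclear body marking cancer cells; inconclusive means readout between -30 and a set limit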
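Compounds are pinned in duplicate onto adhered PC3M cells stably expressing GFP-tagged PTB and incubated 16 h at 37 C. Cells are then fixed, nuclei stained with Hoechst, and PNC-positive cells counted.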
HPGD inh cf – human HPGD enzyme inhibition, confirmation; hit rate 90% among 90; recombinant HPGD, NADH fluorescence, PGE2 substrate; Potency, µM (series often up to 57.1 µM), usual class: inhibitors; shares compounds with HPGD inh; calls by dose curve
Numbers stand for hits; – = inactive; ? = inconclusive; · = no result given; ! = not confirmed by another sample; [ ] = remark or other dose. Only some compounds are listed: those with a hit (about 11% of all), similar ones and a draw of the others. Unless noted, the call rests on the fitted dose curve; in most records, active means well fitted inhibition curve with a large enough effect (not every such curve was filed as active); inconclusive means small, poorly fitted or top-dose-only effect, or another doubt; inactive means no such curve, though single readings can be large or run the other way.

SMILES | HPGD inh | ALDH1A1 inh | JMJD2E inh | PNC assembly inh | others
CCOC(=O)C1=C(N)Oc2ccccc2C12C(=O)N(CC(=O)OC)C(CC(=O)OC)=C2C(=O)OC (stereo not drawn) | – | 1.3µM | – | –
CC1CC(C)CN(CC(=O)c2ccc(OC(F)F)cc2)C1 (stereo not drawn) | – | 1.3µM | – | ?
CC1=[N+]([O-])C2(N)CCc3nonc3C2(O)C1 (stereo not drawn) | – | 7.1µM | – | –
CCC1CN(C)CCC1(OC(C)=O)c1ccccc1 (stereo not drawn) | – | – | – | –
BrCC(Br)(Br)Br | – | 2µM | · | ·
CN1[C@H]2CC(=O)C[C@@H]1[C@@H](O)C2 | – | – | – | ·
NC(N)=NC(=O)c1nc(Cl)c(N)nc1N | ? | – | ? | -115
O=C(N/N=C\C1C(=O)NC(=S)N(c2ccccc2)C1=O)c1ccc(O)cc1 (stereo not drawn) | · | 10µM | ? | ·
CC/C(=C(\c1ccccc1)c1ccc(OCCN(C)C)cc1)c1ccc(O)cc1 | – | ? | · | ·
COc1cccc(C(=O)C2CCCN(C3CCOCC3)C2)c1 (stereo not drawn) | · | – | – | ·
Cc1ccc(-n2sc3ccccc3c2=O)cc1 | 0.63µM | 10µM | 28µM | ? | HPGD inh cf=0.56µM
O[N+]1=CC=CCC1=S.On1ccccc1=S.[Zn] | ? | 2.8µM | 2.5µM | ·
CC(=O)OCC1=C(C(=O)[O-])N2C(=O)[C@@H](NC(=O)CCC[C@@H](N)C(=O)[O-])[C@H]2SC1.[Zn+2] | – | – | 28µM | ·
O=C(Cc1ccccc1)Oc1cccc(N2C(=O)CCC2=O)c1 | – | – | – | -100
O=C(NCP(=O)(O)O)c1cccnc1 | – | –[13.5 µM] | · | ·
CN1C[C@H](C(=O)N[C@@]2(C)O[C@@]3(O)[C@H]4CCCN4C(=O)[C@@H](Cc4ccccc4)N3C2=O)C=C2c3cccc4[nH]cc(c34)C[C@@H]21 | – | –[13.5 µM] | · | ·
O=C1C=CC[C@@H]2[C@H]3CCCN4CCC[C@@H](CN12)[C@@H]34 | – | – | – | ·
CCOC(=O)c1ccc(-n2c(N)c(C(=O)NCC3CCCO3)sc2=S)cc1 (stereo not drawn) | 7.9µM | 4µM | – | ?
COc1cc(CCN)ccc1O | – | – | – | ·
c1ccc(-c2nc(N3CCOCC3)s[n+]2-c2ccccc2)cc1 | 10µM | 1.8µM | – | –
C=C(C)[C@H]1CN[C@H](C(=O)O)[C@@H]1CC(=O)O | – | – | – | ·
COC(=O)C1C2c3ccccc3OC1(C)N=c1s/c(=C/c3cnn(C)c3)c(=O)n12 (stereo not drawn) | – | – | – | –
NC(=O)CNC(=O)[C@H](Cc1ccccc1)NC(=O)[C@H](CCCN=C(N)N)NC(=O)[C@@H](N)Cc1ccc(O)cc1 | · | – | · | ·
CSc1ncc(/C=C2/C(=O)NC(=O)N(C)C2=O)cn1 | – | – | 25µM | –
C=CCN1C(=O)C2(C(C(=O)OCC)=C(N)Oc3ccccc32)c2c1c1ccccc1oc2=O (stereo not drawn) | – | 0.4µM | – | –
SMILES | HPGD inh | ALDH1A1 inh | JMJD2E inh | PNC assembly inh | others
O=c1cc(CO)occ1O | – | – | 25µM | ·
CC1N(P(=O)(c2ccccc2)c2ccccc2)CC(O)(c2ccccc2)CC12CC2 (stereo not drawn) | – | – | – | ·
O=C1CC(c2ccccc2)CC(O)=C1C=NCCN1CCN(C(=O)Cc2ccccc2)CC1 (stereo not drawn) | – | – | – | –
CC1=C2C(=CO[C@H](C)[C@H]2C)C(=O)C(C(=O)O)=C1O | – | – | – | ·
CN(C)CCCCCCN(C)C | – | ? | · | ·
CCOP(=S)(OCC)SCSC(C)(C)C | – | ? | · | ·
Cc1noc(NS(=O)(=O)c2ccc(NC(=O)CCCOc3ccc(Cl)cc3Cl)cc2)c1C | 25µM | – | – | –
O=c1cc(-c2ccc(O)c(O)c2)oc2c(C3O[C@H](CO)[C@@H](O)[C@H](O)[C@H]3O)c(O)cc(O)c12 (stereo partly drawn) | – | ? | 1µM | –
O/N=C/c1c[nH]c2ccccc12 | 7.1µM | – | – | ?
O=C(CNC(=O)c1ccccc1)NCC(=O)OCC(=O)c1ccc([N+](=O)[O-])cc1 | – | 0.89µM | – | –
O=C(Oc1ccc(S(=O)(=O)F)cc1F)c1ccccc1Cl | – | –[13.5 µM] | · | ·
C=CCc1ccc(O)c(OC)c1 | – | 14µM! | – | ·
CCCCC(CC)COC(=O)c1ccc(C(=O)OCC(CC)CCCC)c(C(=O)OCC(CC)CCCC)c1 (stereo not drawn) | – | ? | · | ·
Nc1nc(/C(=C/CC(=O)O)C(=O)NC2C(=O)N3C(C(=O)O)=CCSC23)cs1 (stereo not drawn) | – | ? | ? | ·
CC1(C)CC(=O)C(C=NCCN2CCN(C(=O)Cc3ccc(F)cc3)CC2)=C(O)C1 | – | 18µM | – | –
c1ccc(CN2CCC3(CCNCC3)CC2)cc1 | – | ? | · | ·
CC[C@@H](CO)NC(=O)[C@@H]1C=C2c3cccc4[nH]cc(c34)C[C@H]2N(C)C1 | · | 3.5µM | · | ·
COc1cccc(C(=O)C2CCCN(Cc3ccccn3)C2)c1 (stereo not drawn) | · | – | – | ·
O=C(Cc1ccccc1)Oc1cccc(-n2cnnn2)c1 | · | – | – | ·
Oc1cc2c(cc1O)[C@H]1c3ccccc3CNC1CC2 (stereo partly drawn) | 6.3µM | ? | 20µM | ·
CN1C[C@H](C(=O)N[C@]2(C)O[C@@]3(O)[C@H]4CCCN4C(=O)[C@H](Cc4ccccc4)N3C2=O)C[C@H]2c3cccc4[nH]cc(c34)C[C@@H]21 | – | – | ? | ·
BrCCBr | – | – | · | ·
CC(C)[C@@H](C)/C=C\[C@@H](C)[C@@H]1CC[C@H]2C3=CC=C4C[C@@H](O)CC[C@]4(C)[C@H]3CC[C@]21C | – | –[13.5 µM] | · | ·
CCCCN1CCC(O)(c2ccccc2)C(C(=O)c2ccccc2)C1 (stereo not drawn) | – | 0.11µM | – | –
CC(=O)NC(Cc1ccc(N(CCCl)CCCl)cc1)C(=O)NC(C(=O)O)C(C)C (stereo not drawn) | · | – | ? | ·
SMILES | HPGD inh | ALDH1A1 inh | JMJD2E inh | PNC assembly inh | others
CC1OC(O[C@H]2C[C@@H](O)[C@]3(CO)[C@@H]4C(CC[C@]3(O)C2)[C@@]2(O)CC[C@H](C3=CC(=O)OC3)[C@@]2(C)C[C@H]4O)C(O)C(O)C1O (stereo partly drawn) | · | – | · | ·
CN(C)CC1CSCCC1(O)c1ccccc1 (stereo not drawn) | – | 13µM | – | –
Nc1c(Cl)c(Cl)nc(C(=O)O)c1Cl | – | – | · | ·
CN1CCN(Cc2ccccc2Sc2ccccc2)CC1 | – | – | – | -86
CCOP(=O)(NC(C)C)Oc1ccc(SC)c(C)c1 (stereo not drawn) | 5.6µM | ? | · | ·
COc1ccc(CN2C(=O)NC(=O)/C(=C/c3ccc([N+](=O)[O-])o3)C2=O)cc1 | · | 18µM | – | ·
NC(N)=NCCN=C(N)N | – | –[13.5 µM] | · | ·
CC(C)(C)c1cc(C#N)cc(Br)c1OP(=O)(Oc1c(Br)cc(C#N)cc1C(C)(C)C)c1ccccc1 | – | –[13.5 µM] | · | ·
COc1ccc(C)cc1NC(=O)CN1CCN(CC(=O)Nc2ccccc2F)CC1 | – | ? | – | ?
O=[N+]([O-])C(Br)Br | ? | 1.4µM | · | ·
O=C1c2ccccc2C(=O)N1SC1CCCCC1 | 2.2µM | 1.4µM | – | –

Compound activity as filed in PubChem BioAssay.
